Assay outcomes as filed in PubChem BioAssay.
NALP3 yeast inh: blocks the NALP3 inflammasome reconstituted in yeast; inhibition, % at 10 µM; AID 2825; Yeast reconstituted NLRP3/ASC/caspase-1, beta-gal luminescence, 24 h; 330,000 compounds, 0.39% hits;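 active = inhibition of 50% or more; inactive = inhibition below 50%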;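 note: plate controls were induced DMSO wells for no effect and uninduced yeast grown without galactose for full effect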
tim10-1 inh: growth inhibitors of tim10-1 mutant yeast; S. cerevisiae tim10-1 ts strain growth, BacTiter-Glo, 24 h; inhibition, % at 20 µM; 330,000 compounds, 2.2% hits; AID 463190;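 active = inhibition of at least 40%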;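 note: mutant grown at 25 °C; 0% = DMSO wells with yeast and 100% = wells holding no yeast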
TIM10 inh: TIM10 yeast growth inhibition; S. cerevisiae TIM10 strain growth, BacTiter-Glo luminescence, 24 h; inhibition, % at 10 µM; 330,000 compounds, 1.4% hits;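 active = inhibition of 40% or more at the single tested concentration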;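 note: wild-type TIM10 isogenic control strain grown at permissive 25 °C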
tim23-1 inh: tim23-1 yeast growth inhibition; inhibition, % at 20 µM; S. cerevisiae tim23-1 growth, BacTiter-Glo luminescence, 24 h; AID 463212; 330,000 compounds, 1.3% hits;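 active = growth inhibition of the mutant yeast at or above 50%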;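 note: temperature-sensitive mutant grown at 25 °C; plate controls were DMSO-treated mutant yeast for no effect and medium wells lacking yeast for full effect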
NALP1 yeast inh: blocks the NALP1 inflammasome reconstituted in yeast. S. cerevisiae NALP1/ASC/caspase-1 growth, X-gal OD620, 72 h. inhibition, % at 10 µM. 280,000 compounds, 0.61% hits; in the data active = inhibition mostly above about 24%, no sharp cut-off; inactive = mostly below about 32%
tim10-1 confirm: confirmation of tim10-1 mutant yeast growth inhibitors; inhibition, % at 20 µM; shares compounds with tim10-1 inh; AID 463213; S. cerevisiae tim10-1 ts strain growth, BacTiter-Glo, 24 h; 7,400 compounds, 56% hits;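 active = inhibition of yeast growth at or above a set limit in either of two repeat tests at 20 µM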;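 note: tim10-1 mutant grown at permissive 25 °C to find synthetic lethal compounds; 0% = DMSO yeast wells and 100% = medium wells without yeast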
An asterisk follows results filed as active; . = no result shown. Shown are actives, neighbours in structure and some others; about 4% of the full set was active somewhere.

SMILES | NALP3 yeast inh | tim10-1 inh | TIM10 inh | tim23-1 inh | NALP1 yeast inh | tim10-1 confirm
N#CCCN1CCN(C(=S)c2ccc(-c3ccc(Cl)cc3)o2)CC1 | 6 | 45* | 20 | 32 | 4 | 22
COC(=O)c1cc(OC)c(OC)cc1NC(=O)c1ccccc1C | 21 | 22 | 10 | 31 | 3 | .
CCCCSCCCNC(=O)Nc1ccc(C)c(C)c1 | 7 | 47* | 1 | 31 | 19 | 15
CCOC(=O)C1CCN(S(=O)(=O)c2ccc3c(c2)NC(=O)CS3)CC1 | 3 | 2 | -10 | 10 | 18 | .
CCOC(=O)/C(=C/c1ccc(Cl)cc1)NC(=O)c1ccco1 | -11 | 40* | -7 | 29 | 24 | 18
COc1ccc(C(C)=O)cc1Cn1nc(C)c([N+](=O)[O-])c1C | 8 | 13 | 10 | 18 | -32 | .
CN(C)S(=O)(=O)c1ccc(NC(=O)c2c(F)cccc2Cl)cc1 | 16 | 24 | 10 | -14 | 3 | .
Cc1[nH]nc2c1C(c1ccoc1)C(C#N)=C(N)O2 (centres undefined) | -7 | 5 | 5 | -3 | . | .
C=CCn1c(SCC(=O)Nc2cc(C)c(Cl)cc2OC)nnc1-c1ccco1 | 19 | 31 | 8 | 36 | 2 | .
CN(C)c1cccc(C(=O)OCCCC(=O)c2ccc(F)cc2)c1 | 47 | -13 | -19 | 10 | . | .
Cc1cccc(NC(=O)c2ccc([N+](=O)[O-])s2)n1 | 7 | 61* | 35 | 38 | 20 | 58*
Cc1ccc2cccc(OCc3ccc(F)cc3)c2n1 | 15 | 17 | 1 | 28 | 0 | .
COc1ccccc1N1CCN(C(=O)c2oc3ccc(F)cc3c2C)CC1 | 12 | 42* | 24 | 44 | 30 | 29
CC(C)(C)c1cc(CCC(=O)NNC(=S)NC(=O)c2ccccc2)cc(C(C)(C)C)c1O | 18 | 46* | 25 | 28 | 13 | 31*
CC(NC(=O)COc1ccc(/C=N/NC(=O)CO)cc1)c1ccccc1 (centres undefined) | 14 | -53 | -8 | -7 | 9 | .
COc1ccccc1-c1nnc2sc(C3CCCCC3)nn12 | 47 | 43* | 2 | 32 | 14 | 22
COc1cc(C(=O)O/N=C(\N)c2ccc([N+](=O)[O-])cc2)cc(OC)c1OC | -45 | 59* | 36 | 25 | 20 | 47*
COc1ccc(N(CC(=O)NCCc2ccc(OC)c(OC)c2)S(=O)(=O)c2ccc(OC)c(OC)c2)cc1 | 15 | 3 | -7 | -1 | 14 | .
N/C(=N\OC(=O)c1cccc(Cn2cc(C(F)(F)F)ccc2=O)c1)c1ccccc1 | 21 | 44* | 22 | 1 | 15 | 52*
CC1CC2=C(NC(=S)NC2c2ccc(F)cc2)/C(=C/c2ccc(F)cc2)C1 (centres undefined) | 8 | 46* | 29 | 37 | -7 | 28
COc1cc(OC)c(C(=O)O/N=C(\N)c2cccc(C)c2)cc1OC | 23 | 48* | 28 | 36 | 19 | 41*
Cc1noc(C)c1S(=O)(=O)N1CCN(S(=O)(=O)c2ccccc2C#N)CC1 | 7 | -19 | -20 | 3 | 14 | .
O=C(CN1CCN(S(=O)(=O)c2ccc3ccccc3c2)CC1)Nc1ccc(N2CCOCC2)cc1 | 9 | 33 | 13 | 18 | 44 | .
COc1ccc(N=c2cc(-c3ccc(O)cc3)oc3ccccc23)cc1 | 7 | 40 | 31 | 47 | 38 | .
CCCCNC(=S)Nc1ccc(C(F)(F)F)cc1 | 7 | 54* | 21 | 47 | 16 | 31*
SMILES | NALP3 yeast inh | tim10-1 inh | TIM10 inh | tim23-1 inh | NALP1 yeast inh | tim10-1 confirm
Cc1ccc(-c2noc(CCC(=O)N(C)c3ccccc3C)n2)cc1 | 12 | 23 | 9 | 32 | 1 | .
Cc1cc2nc(Cl)c(Cl)nc2cc1C | -16 | 9 | -15 | 3 | . | .
CCOc1ccc(/C=N/n2cc(-c3ccccc3)[nH]c2=S)cc1 | 14 | 42* | 21 | -3 | -11 | 15
O=C(NC(=S)Nc1ncc(Br)cc1Br)c1cncc(Br)c1 | 13 | 40* | 34 | 36 | 16 | 22
Fc1ccc(NC(=S)Nc2cccc3ccccc23)cc1F | 16 | 42* | 23 | 35 | 1 | 30
O=C(O)c1ccc(CNCc2cccc(Oc3ccccc3)c2)cc1 | 0 | -11 | 11 | 3 | 1 | .
COc1ccccc1CNC(=O)Cn1cccc1C(=O)c1ccccc1 | 3 | -16 | -20 | 7 | 22 | .
CC1(C)CC2CC(C)(CN2S(=O)(=O)c2cccc(N)c2)C1 (centres undefined) | 2 | 48* | 35 | 27 | 7 | 39*
S=C(NCCC(c1ccccc1)c1ccccc1)Nc1ccc(Cl)cc1 | 30 | 55* | 34 | 27 | 11 | 20
O=c1c2ccccc2nc(SCc2ccc([N+](=O)[O-])cc2)n1-c1ccccc1 | -4 | 40* | 26 | 34 | 15 | 34*
CCCc1cc(-c2nc(N)ncc2-c2csc(C)n2)c(O)cc1OC | 9 | 43* | 40 | 30 | -69 | 27
CCc1cccc(NC(=O)CN(c2ccc(C)cc2)S(=O)(=O)c2c(C)noc2C)c1 | -9 | 49* | 33 | 35 | 10 | 36*
Cc1cc(C(=O)COC(=O)CN=C2NS(=O)(=O)c3ccccc32)c(C)n1CCc1ccc(Cl)cc1 | 20 | 5 | -1 | 18 | 26 | .
CC(C)(C)C(=O)/C(C#N)=C/c1cccs1 | 19 | -10 | -24 | 18 | . | .
CCc1cc(-c2n[nH]c(=S)n2-c2ccccc2C)cs1 | 21 | 42* | 22 | 35 | -42 | 35*
C=CC[C@@H]1Cc2c(Br)ccc(Br)c2[C@@H](CC=C)N1 | 9 | 41* | -2 | 29 | 9 | 28
COc1ccc(N2C(=O)CC(Sc3nnc(-c4ccccc4)o3)C2=O)cc1 (centres undefined) | 18 | 53* | 39 | 41 | 10 | 55*
Cc1nn(-c2ccccc2)c(N2CCCC2)c1/C=N/NC(=S)Nc1ccccc1C(F)(F)F | 22 | 41* | 24 | 22 | 4 | 24
O=C(c1ccc(COc2ccccc2Br)cc1)N1CCCCCC1 | 18 | 41* | 28 | 39 | 15 | 27
c1cncc(CNc2nc(-c3cccnc3)nc3ccccc23)c1 | 15 | 13 | -14 | 20 | 11 | .
CC(C(=O)N1CCCC1)N1CCN(S(=O)(=O)c2ccccc2)CC1 (centres undefined) | 15 | -5 | -5 | 0 | . | .
CC1CC1C(=O)Nc1ccc(S(=O)(=O)N2CCCCC2)cc1 (centres undefined) | 12 | 23 | 14 | 17 | . | .
COc1ccc(C(C[N+](=O)[O-])c2c(C)cc3ccccn23)cc1 (centres undefined) | 14 | 30 | 9 | 47 | -2 | .
CC(C)c1ccc(C(=O)OCC(=O)NC2CCCC2)cc1 | 20 | 29 | 3 | 12 | 14 | .
O=C(COC(=O)Cc1ccccc1F)NC(=O)NC1CCCC1 | 9 | -5 | -5 | -2 | . | .
CCCCC(=O)Nc1ccc(NC(=S)NC(=O)CCCCl)cc1OC | 17 | 48* | 35 | 22 | 31 | 39*
